From PubChem
GASC-1 inh: inhibitors of GASC-1 histone demethylase, primary screen, biochemical, fluorescence, DELFIA europium. Lysine-specific demethylase 4C (Homo sapiens), Q9H3R0. AID 2099, 2009. inhibition, % at 2.35 µM. GST-JMJD2C(1-420) H3K9me3 demethylation. hit rate 0.069% among 330,000;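 active = more than half of a compound's replicate wells show inhibition beyond 50%, single wells judged on their own value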;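 also: signal counts dimethyl H3K9 product captured on neutravidin plate; 0% = median of DMSO wells and 100% = 0.3 times that DMSO median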
VLA-4 inh: inhibition in human VLA-4 binding assay, primary screen, VLA-4 allosteric modulator project, MLPCN library, flow cytometry, VLA-4 expressing cells | ligand binding flow cytometry | AID 2557, 2010 | inhibition, % (about 7 µM as worked out from the volumes in the protocol) | hit rate 0.2% among 330,000 | Integrin alpha-4 (Homo sapiens), P13612; in the data active = inhibition above about 50%
PREPL inhibitor: PREPL enzyme inhibitors, primary screen, biochemical, fluorescence polarization. recombinant PREPL, fluorescence polarization activity-based probe. inhibition, % at 5.96 µM. hit rate 0.68% among 320,000. Prolyl endopeptidase-like (Homo sapiens), Q4J6C6; in the data active = inhibition above about 43%;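 also: 0% = enzyme with DMSO and 100% = wells lacking enzyme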
Target sequence (Q4J6C6 whole entry, looked up): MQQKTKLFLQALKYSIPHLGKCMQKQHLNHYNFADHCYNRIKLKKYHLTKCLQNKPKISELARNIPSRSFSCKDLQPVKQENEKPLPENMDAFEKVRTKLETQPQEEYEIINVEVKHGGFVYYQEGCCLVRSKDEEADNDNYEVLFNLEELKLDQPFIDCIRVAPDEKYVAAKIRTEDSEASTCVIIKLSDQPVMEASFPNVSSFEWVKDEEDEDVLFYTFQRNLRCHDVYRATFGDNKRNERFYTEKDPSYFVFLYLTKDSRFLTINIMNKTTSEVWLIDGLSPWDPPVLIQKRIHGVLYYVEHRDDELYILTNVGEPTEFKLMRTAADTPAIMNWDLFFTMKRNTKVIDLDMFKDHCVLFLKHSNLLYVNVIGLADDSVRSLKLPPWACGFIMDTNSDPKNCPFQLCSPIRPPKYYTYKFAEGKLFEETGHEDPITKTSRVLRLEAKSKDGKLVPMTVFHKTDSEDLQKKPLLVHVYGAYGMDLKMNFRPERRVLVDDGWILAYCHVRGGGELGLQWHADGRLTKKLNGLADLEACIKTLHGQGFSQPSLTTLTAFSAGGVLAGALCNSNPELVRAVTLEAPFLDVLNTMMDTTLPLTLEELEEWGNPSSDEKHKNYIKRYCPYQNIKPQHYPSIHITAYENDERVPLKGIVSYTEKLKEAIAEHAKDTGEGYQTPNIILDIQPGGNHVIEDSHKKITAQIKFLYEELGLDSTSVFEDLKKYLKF
GRK2 inh: compounds blocking aptamer binding on GRK2 – biochemical, human GRK2, bead flow cytometry, HTS, primary screen; Beta-adrenergic receptor kinase 1 (Homo sapiens), P25098; FAM-aptamer displacement from GRK2; inhibition of aptamer binding, % at 10 µM; hit rate 0.59% among 330,000; AID 488847, 2010;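 active = inhibition of aptamer binding above 40%, roughly 3 SD of noise, on plates passing a quality check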;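 also: median bead fluorescence of bound FAM aptamer so fluorescent compounds give negative values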
DSG3 Ab inh: inhibitors of pemphigus antibody binding to DSG3, primary screen, biochemical, bead-based, flow cytometry, scFv-GFP; hit rate 0.48% among 310,000; binding (percent of control), % at 10 µM; DSG3-coupled beads, scFv-anti-DSG3-GFP binding; stronger effect = lower value; Desmoglein-3 (Homo sapiens), P32926;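 active = binding more than 3 SD below its plate's average and above zero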
* = called active by the depositor; . = no result given. Most compounds without a hit are left out; they make up all but 1.6% or so of the library.

SMILES | GASC-1 inh | VLA-4 inh | PREPL inhibitor | GRK2 inh | DSG3 Ab inh
CCc1ccc2[nH]c(=O)c(CN(Cc3ccccc3)Cc3nnnn3Cc3ccco3)cc2c1 | 0 | -21 | -6 | 1 | 100
CN(C(=O)c1ccc(Oc2ccc([N+](=O)[O-])cc2)cc1)C1CCCCC1 | -1 | 7 | 40 | 1 | 92*
CCO[C@@H]1OC(C(N)=O)=C[C@H](C2CC2)[C@H]1CCCO | -41 | -2 | 17 | 0 | 98
COc1ccc(S(=O)(=O)Nc2ccc(NC(C)=O)cc2)cc1Br | -17 | 29 | 27 | 0 | 97
O=C(Cc1c(F)cccc1Cl)Nc1ccccc1-c1ccccc1 | 1 | 8 | 0 | 1 | 47*
O=C(CNC(=O)c1ccc(Cl)cc1)c1ccccc1 | -2 | 24 | 2 | 2 | .
COc1cc(NS(=O)(=O)c2ccc(-n3cccn3)cc2)cc(OC)c1 | . | . | . | . | 102
CC(=O)N1c2ccc(S(=O)(=O)N3CCCC(C(=O)N4CCC(C)CC4)C3)cc2CC1C (stereo not drawn) | 2 | 9 | 6 | 0 | -9.0*
CCOc1ccc(C2NC(=O)CCC2[N+](=O)[O-])cc1 (stereo not drawn) | 3 | 7 | -3 | 0 | 119
OC(COc1ccc2ccccc2c1Br)Cn1cnc(-c2ccccc2)c1 (stereo not drawn) | 61* | -12 | -17 | 0 | 117
O=S(=O)(c1cc(Br)ccc1Br)N1CCCCCC1 | -6 | 10 | 11 | 0 | 116
Cc1ccc(CN2C(=O)N/C(=C\c3ccc(-c4ccc(C(=O)O)cc4C)o3)C2=O)cc1 | -7 | 10 | 78* | 17 | 93
O=C(NC1CC1)c1cc(-c2ccco2)nc2ccccc12 | -5 | . | . | . | 72*
COC(=O)C(C)Oc1ccc(-c2nccc(-c3ccc(F)cc3)n2)cc1 (stereo not drawn) | -8 | 8 | -3 | 0 | 91
CSc1ccc(CCNC(=O)C2CCCN(S(=O)(=O)N3CCOCC3)C2)cc1 (stereo not drawn) | -28 | 2 | 18 | 5 | 77*
N#CC(C#N)=Cc1ccc(-c2ccc(S(=O)(=O)N=C(N)N)cc2)o1 | 6 | 16 | -7 | 100* | 103
Cc1ccc(S(=O)(=O)N2CCCOC2CNC(=O)C(=O)NCc2ccccc2C)cc1 (stereo not drawn) | -1 | 3 | 12 | 0 | .
COc1ccc(C(C)=O)cc1COc1ccc(Cl)cc1Cl | -24 | 8 | -4 | 0 | 83*
CSc1ncccc1C(=O)OCc1ccc([N+](=O)[O-])cc1 | 1 | 7 | 3 | 1 | 79*
N#Cc1ccccc1CSCCNC(=O)Cc1c(F)cccc1Cl | 12 | 4 | -5 | 1 | 101
Cc1oc(-c2ccccc2F)nc1CS(=O)CC(=O)NCc1ccc(Cl)cc1 (stereo not drawn) | -9 | 27 | -12 | 4 | -12*
O=C(NCCc1c[nH]c2ccccc12)C(=O)Nc1ccccc1 | -6 | -18 | 4 | 3 | 64*
O=S(=O)([N-]c1nc2ccccc2nc1-[n+]1ccc(-c2ccncc2)cc1)c1ccccc1 | 6 | 16 | 0 | 0 | 97
COC(=O)c1c(NC(=O)c2ccccc2C(=O)O)sc2c1CCCC2 | . | . | . | . | 94
COc1ccc(N2CCc3c(C)nc4c(OC)cc(OC)cc4c32)c(OC)c1 | -17 | 28 | 48* | 0 | .
O=C(Oc1cccc(C(=S)N2CCOCC2)c1)c1ccccc1 | 4 | -1 | 1 | 0 | -24*
COCCn1c(=NC(=O)CCS(=O)(=O)c2ccccc2)sc2cc(C(=O)OC)ccc21 | 7 | 9 | 5 | 0 | -9.8*
COc1cc(OC)cc(C(=O)OCc2cc3ccccc3[nH]c2=O)c1 | -2 | -7 | -11 | 3 | 80*
